Source: PubChem BioAssay AID1259415 (National Center for Advancing Translational Sciences (NCATS), 2018)
Out of some 410,000 compounds screened, about 18,000 (4.4%) were called active. Another 7% or so got no clear call; they are omitted. No stated cut-off is given here; in the data, active means activity change below about -60%; inconclusive means no clear call, values can overlap the other calls; inactive means above about -39%. The entries come from a sample that favours actives as a whole.
On the % scale 0 is the no-effect control and ±100 the full control effect.

Assay: qHTS Assay for inhibitors of the human cytomegalovirus (HCMV)
Details: HFF cells, HCMV-luciferase reporter, 72 h; at 57.5 µM; hits give low values
Summary of the method: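 Inhibition of viral replication was scored as loss of reporter luminescence in HFFs infected with HCMV-luciferase (MOI 1 PFU/cell) for 72 h; compounds tested at 2 doses, normalized to buffer and Salinomycin controls.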
For `Cc1nc(S(=O)(=O)c2ccc(Br)cc2)nc2c1CCC2`, the activity change, negative = inhibition was 6.93% (inactive). With `Cc1ccc2nc(CN3CCN(S(=O)(=O)c4ccc(C)c(C)c4)CC3)oc2c1` the activity change, negative = inhibition was 1.05% (inactive). With `CCC(=O)c1ccc(OCC(O)CN2CCN(c3cccc(C(F)(F)F)c3)CC2)cc1` (centres undefined) the activity change, negative = inhibition was -2.36% (inactive). For `COc1ccccc1-n1c(-c2ccc(C)cc2)cn2c3c(=O)n(C)c(=O)n(C)c3nc12`, the activity change, negative = inhibition was -0.712% (inactive). In the case of `Cc1ccc(OCCC(=O)Nc2ccc(S(=O)(=O)Nc3nccs3)cc2)cc1`, the activity change, negative = inhibition is reported as -11.9% (inactive). With `COc1ccc(-c2csc(NC(=O)c3ccc(N4C(=O)CCC4=O)cc3)n2)cc1OC` the activity change, negative = inhibition was -70.7% (active). For `C=CCC[C@@H](CCCCC)OC(=O)/C=C/[C@@H](O)[C@H](O)C[C@H](O)CC=C`, the activity change, negative = inhibition was -0.272% (inactive). For `O=[N+]([O-])c1ccc(N2CCN(c3ccc(F)cc3)CC2)cn1`, the activity change, negative = inhibition was -16.4% (inactive). For `O=C(N/N=C/c1sc(N2CCCCC2)nc1-c1cccs1)c1cccnc1`, the activity change, negative = inhibition was -80.6% (active). In the case of `CCOC(=O)c1c(-c2cccc(C)c2)csc1NC(=O)c1c(-c2ccccc2)noc1C`, the activity change, negative = inhibition is reported as -94% (active). With `CC(=O)c1ccc(S(=O)(=O)N2CCN(C(=O)/C=C/c3ccc4ccccc4n3)CC2)cc1` the activity change, negative = inhibition was -94.7% (active). In the case of `Cc1cc(C)n(-c2nnc(N3CCN(c4ccccc4)CC3)nn2)n1`, the activity change, negative = inhibition is reported as -11.6% (inactive). For `CCc1ccccc1NC(=O)Cc1ccc(NC(=O)N2CCCCc3ccccc32)cc1`, the activity change, negative = inhibition was 18.7% (inactive). With `CC(=O)Nc1cc(-c2ccc(N3CCN(C)CC3)cc2)cn2c(-c3ccc(F)cc3)cnc12` the activity change, negative = inhibition was -75.2% (active). For `Cc1c(C(=O)Nc2cccc(Cl)c2)oc2ccc(S(=O)(=O)N3CCOCC3)cc12`, the activity change, negative = inhibition was 4.49% (inactive). With `COc1ccc(-n2nnc(-c3nsc(NC(=O)c4ccc(C)c(C)c4)n3)c2C)cc1Cl` the activity change, negative = inhibition was -9.03% (inactive). For `CCOc1ccc(N(CC)S(=O)(=O)N2CCCC(C(=O)NCc3ccc(Cl)cc3)C2)cc1` (centres undefined), the activity change, negative = inhibition was -15.9% (inactive). For `CCOC(=O)c1c(NC(=O)CSc2nnc(CNc3ccc(C)cc3C)o2)sc(C)c1C`, the activity change, negative = inhibition was 3.08% (inactive). With `CCc1cccc(NC(=O)c2cc(-c3ccccc3)n[nH]2)c1` the activity change, negative = inhibition was 46.1% (inactive). With `Cn1c(=O)n(C)c2cc(S(=O)(=O)Nc3ccc(F)cc3)ccc21` the activity change, negative = inhibition was 41.5% (inactive). For `COc1ccc(Cn2c(=O)sc3ccccc32)cc1OC`, the activity change, negative = inhibition was -99.8% (active). With `CN(Cc1ccccc1)C(=O)c1cn(C)c2ccc(S(=O)(=O)N(C)C3CCCCC3)cc2c1=O` the activity change, negative = inhibition was 13.4% (inactive). With `CCOCCCNC(=S)Nc1ccc2nc(N3CCN(CC)CC3)cc(C)c2c1` the activity change, negative = inhibition was -1.19% (inactive). In the case of `O=C1Cc2cc(S(=O)(=O)Nc3ccc(OC(F)(F)F)cc3)cc3c2N1CCC3`, the activity change, negative = inhibition is reported as 14.6% (inactive). For `CCc1ccccc1NC(=O)N1CCN(C(=O)c2nsc3ccccc23)CC1`, the activity change, negative = inhibition was 0% (active). In the case of `COc1ccc(-c2nc3nc(C)cc(C)n3c2Nc2c(C)cccc2C)cc1`, the activity change, negative = inhibition is reported as -8% (inactive). For `CCOc1ccccc1CNC(=O)C1CCCN(S(=O)(=O)c2ccc3c(ccn3C)c2)C1` (centres undefined), the activity change, negative = inhibition was -5.75% (inactive). In the case of `COCC(C)n1c(C)cc(C(=O)CSc2cc(C)c3ccccc3n2)c1C` (centres undefined), the activity change, negative = inhibition is reported as -3.64% (inactive). With `COCCNc1nc(-n2nc(C)cc2C)nc2sc3c(c12)CCCC3` the activity change, negative = inhibition was -6.15% (inactive). With `COC(C(=O)NCc1ccccc1C)c1ccccc1` (centres undefined) the activity change, negative = inhibition was -7.11% (inactive). With `O=C(Nc1cc(C(F)(F)F)ccc1Cl)c1cc2nc(-c3ccc4c(c3)OCO4)cc(C(F)(F)F)n2n1` the activity change, negative = inhibition was 4.65% (inactive). In the case of `CCN(CC)C(=O)CSC1c2ccccc2C(=O)N1c1ccccc1` (centres undefined), the activity change, negative = inhibition is reported as -6.4% (inactive). For `O=C(COC(=O)c1cncc(Br)c1)Nc1ccc(S(=O)(=O)N2CCOCC2)cc1`, the activity change, negative = inhibition was -8.88% (inactive). With `CCn1c(=O)c2cc(C(=O)Nc3cccc(C(C)=O)c3)sc2c2ccccc21` the activity change, negative = inhibition was 8.05% (inactive). With `Cc1ccc(CNC(=O)Nc2nnc([C@H]3C[C@H](O)[C@@H](CO)O3)s2)cc1` the activity change, negative = inhibition was -100% (active). In the case of `Cc1nn(-c2ccccc2)c(C)c1NC(=O)COC(=O)c1cc(Cl)ccc1O`, the activity change, negative = inhibition is reported as 9.57% (inactive). With `CCN1C(=O)c2ccccc2S(=O)c2ccc(C(=O)NCc3ccc(F)cc3)cc21` (centres undefined) the activity change, negative = inhibition was 6.08% (inactive). For `Cc1ccc(S(=O)(=O)N(C)C)cc1NC(=O)CN1c2cccc3cccc(c23)S1(=O)=O`, the activity change, negative = inhibition was -17.7% (inactive). In the case of `COc1cccc(C(=O)NC2(C(F)(F)F)C(=O)Nc3c2c(=O)[nH]c(=O)n3-c2ccc(C)cc2)c1` (centres undefined), the activity change, negative = inhibition is reported as 23.5% (inactive). With `O=C(N/C(=C\c1ccc(O)cc1)C(=O)N1CCCCC1)c1ccccc1` the activity change, negative = inhibition was -16.2% (inactive). In the case of `CN(CC(=O)NCc1ccc(Cl)cc1)S(=O)(=O)c1cccs1`, the activity change, negative = inhibition is reported as -18.2% (inactive). For `CCOc1cc(/C=C(\C#N)C(=O)Nc2ccccc2C)ccc1OCc1cc(=O)n2nc(CC)sc2n1`, the activity change, negative = inhibition was -5.21% (inactive). With `COC(=O)c1nc2n(n1)C(c1ccc([N+](=O)[O-])cc1)C(C(=O)Nc1ccc(Cl)cc1)=C(C)N2` (centres undefined) the activity change, negative = inhibition was 5.33% (inactive). With `CCOC(=O)c1c(C)oc2nc(C)nc(N(CC(C)C)CC(C)C)c12` the activity change, negative = inhibition was -31.4% (inactive). For `C/C(=N/NC(=O)CSc1ccccn1)c1ccc([N+](=O)[O-])cc1`, the activity change, negative = inhibition was 21.4% (inactive). With `Cn1c(-c2sc3cc(C(F)(F)F)cnc3c2-c2ccccc2)n[nH]c1=S` the activity change, negative = inhibition was 18.8% (inactive). In the case of `O=C(CNC(=O)COc1ccccc1)NCCc1ccccn1`, the activity change, negative = inhibition is reported as 31.2% (inactive). With `Cc1ccc(OCC(=O)Nc2ccccc2Sc2ccc(Cl)cc2)c([N+](=O)[O-])n1` the activity change, negative = inhibition was -14.6% (inactive). With `CCOC(=O)c1cccc(NS(=O)(=O)c2cn(C)c(C)n2)c1` the activity change, negative = inhibition was 2.44% (inactive). With `Cc1nc2c(C(=O)NCc3ccc4c(c3)OCO4)c[nH]n2c(=O)c1Cc1ccccc1F` the activity change, negative = inhibition was -7.59% (inactive). In the case of `CN(C)CCCN(C(=O)c1ccc(S(=O)(=O)N2CCCc3ccccc32)cc1)c1nc2ccc(F)cc2s1`, the activity change, negative = inhibition is reported as -113% (active). With `COc1ccccc1C1C(C(=O)N2CCCCC2)=C(C)Nc2nc3ccccc3n21` (centres undefined) the activity change, negative = inhibition was 1.21% (inactive). In the case of `CC1CCC2(CC1)N=C(c1ccccc1)C(=O)N2CC(=O)Nc1ccc(F)c(Cl)c1` (centres undefined), the activity change, negative = inhibition is reported as -96% (active). In the case of `Cc1ccc(NS(=O)(=O)c2ccc(C)c(NC(=O)COc3ccc4ccccc4c3)c2)c(C)c1`, the activity change, negative = inhibition is reported as -81.5% (active). In the case of `COc1ccc(C2(Nc3cccc(F)c3)C(=O)c3ccccc3C2=O)cc1`, the activity change, negative = inhibition is reported as 3.54% (inactive). For `COC(=O)N(NC(=O)C(O)(C(C)C)C(C)C)c1ccccc1`, the activity change, negative = inhibition was 2.98% (inactive). With `COc1ccc2c(c1)c(=O)c(C(=O)c1ccccc1)cn2CC(=O)Nc1ccc2c(c1)OCCO2` the activity change, negative = inhibition was -4.48% (inactive). In the case of `COc1ccccc1N1CCN(C(=O)C2CCN(S(=O)(=O)c3c(C)noc3/C=C/c3ccc(C)cc3)CC2)CC1`, the activity change, negative = inhibition is reported as 1.7% (inactive). In the case of `COc1ccc(-c2cc(-c3ccc(F)cc3)nc3c2COc2ccccc2-3)cc1`, the activity change, negative = inhibition is reported as -6.64% (inactive). For `Cc1cccc(NC(=O)CSc2nc(-c3ccco3)cc(C(F)(F)F)n2)c1C`, the activity change, negative = inhibition was 1.83% (inactive). With `c1coc(CNc2ncnc3ccccc23)c1` the activity change, negative = inhibition was -64.6% (active). In the case of `COc1ccc(-c2csc(C(O)c3cccc(Cl)c3)n2)cn1` (centres undefined), the activity change, negative = inhibition is reported as -37.6% (inactive). In the case of `Cc1ccc(NC2=NC(c3ccccc3)n3c(nc(C)cc3=O)N2)cc1` (centres undefined), the activity change, negative = inhibition is reported as -12% (inactive). For `CCOc1ccccc1NC(=O)Cn1c(=O)n(Cc2ccccc2)c(=O)c2c(C)c(C(=O)N(C)C)sc21`, the activity change, negative = inhibition was -19.6% (inactive). For `CN(C)CCOC(=O)C(c1ccccc1)C1(O)CCCC1` (centres undefined), the activity change, negative = inhibition was 31.9% (inactive). In the case of `COc1cccc2c1cc1c(=O)n(CC(=O)N3CCN(c4ccccc4)CC3)nc(C)n12`, the activity change, negative = inhibition is reported as 3.76% (inactive). For `Cc1ccc(S(=O)(=O)N(C)C)cc1NC(=O)COC(=O)c1c(C)noc1C`, the activity change, negative = inhibition was -108% (active). With `CCc1ccc(S(=O)(=O)c2nnn3c2nc(N2CCN(CC)CC2)c2sccc23)cc1` the activity change, negative = inhibition was 9.37% (inactive). For `CCC(C(=O)Nc1cccc(Cl)c1C)n1nc(-c2ccc(C)cc2)ccc1=O` (centres undefined), the activity change, negative = inhibition was 12.4% (inactive). In the case of `Cc1c(Cl)c([N+](=O)[O-])nn1CC(=O)NCC1CCCO1` (centres undefined), the activity change, negative = inhibition is reported as 35.2% (inactive). For `CCCCn1cc(S(=O)(=O)c2ccc(OCC)cc2)c(=O)c2cc(OC)c(OC)cc21`, the activity change, negative = inhibition was 44.7% (inactive). In the case of `CCOc1ccc(S(=O)(=O)c2cn(Cc3ccccc3)c3ccc(OCC)cc3c2=O)cc1`, the activity change, negative = inhibition is reported as -13.1% (inactive). For `C/C(=N/NS(=O)(=O)c1ccccc1)c1ccc(NC(=O)C(F)(F)F)cc1`, the activity change, negative = inhibition was 0.908% (inactive). In the case of `COc1cc(Cl)ccc1Nc1ncc(C(=O)N2CCN(c3ccccc3OC)CC2)c2ccccc12`, the activity change, negative = inhibition is reported as 9.53% (inactive). With `CCc1cnc2c(c1SCC(=O)N1CCC(C)CC1)c(=O)n(C)c(=O)n2C` the activity change, negative = inhibition was -18.2% (inactive). In the case of `CCCc1nc(SCC(=O)N2CCCC2)c2c(=O)n(C)c(=O)n(C)c2n1`, the activity change, negative = inhibition is reported as -70.5% (active). For `COC(=O)C[C@H]1C=C[C@H](NC(=O)c2ccc(F)cc2)[C@@H](CO)O1`, the activity change, negative = inhibition was 21.6% (inactive). In the case of `O=C(CN1C(=O)S/C(=C\c2ccccc2Cl)C1=O)NC1C=CS(=O)(=O)C1` (centres undefined), the activity change, negative = inhibition is reported as -66.8% (active). With `Cc1c(C(=O)N2CCCC2)oc2c1-c1nn(CC(=O)NCc3ccc(OC(C)C)cc3)cc1CC2` the activity change, negative = inhibition was -68.3% (active). In the case of `CC/C(C)=N/Nc1nc2sc3c(c2c(=O)[nH]1)CC(C)(C)OC3`, the activity change, negative = inhibition is reported as -10.6% (inactive). For `COc1ccc(C(=O)Oc2ccc(-c3nnco3)cc2)cc1S(=O)(=O)N1CCOCC1`, the activity change, negative = inhibition was -83.8% (active). With `CCn1c(=O)c(=O)n(CC)c2cc(S(=O)(=O)N3CCc4ccccc43)ccc21` the activity change, negative = inhibition was -35.5% (inactive). For `CCCNC(=O)C1CCN(c2nc3ccc(C)cc3[nH]2)CC1`, the activity change, negative = inhibition was 0% (active). With `CC(C)[C@H]1COCCS(=O)(=O)N1Cc1ccccc1-c1cccc2c1sc1ccccc12` the activity change, negative = inhibition was -19% (inactive). For `CCOC(=O)C1=C(N)N(c2ccc(C)cc2)C2=C(C(=O)CCC2)C1c1cccs1` (centres undefined), the activity change, negative = inhibition was -86.5% (active). For `O=C(COC(=O)c1cc(S(=O)(=O)N2CCOCC2)ccc1F)NC1CC1`, the activity change, negative = inhibition was -20.2% (inactive). In the case of `O=C(NC1CCCCCC1)C1CCN(C(=O)c2ccc(Cl)cc2)CC1`, the activity change, negative = inhibition is reported as -37.2% (inactive). For `CCCS(=O)(=O)N1CCC(n2c(C(F)(F)F)nc3cccnc32)CC1`, the activity change, negative = inhibition was -21.7% (inactive). For `CCc1ccccc1NC(=O)/C(=C/c1ccccc1)c1ccccc1`, the activity change, negative = inhibition was -13.4% (inactive).
